# Test results from ChEMBL document CHEMBL1961873, “Compounds: GSK PKIS; Assays: Nanosyn kinase panel” (2012).
# How the values were obtained:
# [1] = target: T1, Mitogen-activated protein kinase 12 (Homo sapiens) (UniProt P53778); settings: at 1 µM;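 note: values are averaged p38gamma kinase inhibition readings, compounds tested at 1 µM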
# T1 sequence (whole entry): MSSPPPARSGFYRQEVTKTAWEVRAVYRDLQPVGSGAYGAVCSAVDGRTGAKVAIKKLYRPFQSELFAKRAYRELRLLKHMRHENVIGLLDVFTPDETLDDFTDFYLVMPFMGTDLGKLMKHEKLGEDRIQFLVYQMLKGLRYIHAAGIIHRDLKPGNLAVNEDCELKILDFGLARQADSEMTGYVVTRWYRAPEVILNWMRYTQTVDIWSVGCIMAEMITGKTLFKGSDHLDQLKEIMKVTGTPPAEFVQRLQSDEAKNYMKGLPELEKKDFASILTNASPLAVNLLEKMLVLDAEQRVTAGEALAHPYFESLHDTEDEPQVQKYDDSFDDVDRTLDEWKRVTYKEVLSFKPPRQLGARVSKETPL
# [2] = target: SRSF protein kinase 1 (Homo sapiens) (UniProt Q96SB4); settings: at 0.1 µM
# [3] = target: SRSF protein kinase 1 (Homo sapiens) (UniProt Q96SB4); settings: at 1 µM
# [4] = target: Phosphatidylinositol 4,5-bisphosphate 3-kinase catalytic subunit alpha isoform (Homo sapiens) (UniProt P42336); settings: at 0.1 µM
# [5] = target: Phosphatidylinositol 4,5-bisphosphate 3-kinase catalytic subunit alpha isoform (Homo sapiens) (UniProt P42336); settings: at 1 µM
# [6] = target: T2, Phosphatidylinositol 4,5-bisphosphate 3-kinase catalytic subunit delta isoform (Homo sapiens) (UniProt O00329); settings: at 0.1 µM
# T2 sequence (whole entry): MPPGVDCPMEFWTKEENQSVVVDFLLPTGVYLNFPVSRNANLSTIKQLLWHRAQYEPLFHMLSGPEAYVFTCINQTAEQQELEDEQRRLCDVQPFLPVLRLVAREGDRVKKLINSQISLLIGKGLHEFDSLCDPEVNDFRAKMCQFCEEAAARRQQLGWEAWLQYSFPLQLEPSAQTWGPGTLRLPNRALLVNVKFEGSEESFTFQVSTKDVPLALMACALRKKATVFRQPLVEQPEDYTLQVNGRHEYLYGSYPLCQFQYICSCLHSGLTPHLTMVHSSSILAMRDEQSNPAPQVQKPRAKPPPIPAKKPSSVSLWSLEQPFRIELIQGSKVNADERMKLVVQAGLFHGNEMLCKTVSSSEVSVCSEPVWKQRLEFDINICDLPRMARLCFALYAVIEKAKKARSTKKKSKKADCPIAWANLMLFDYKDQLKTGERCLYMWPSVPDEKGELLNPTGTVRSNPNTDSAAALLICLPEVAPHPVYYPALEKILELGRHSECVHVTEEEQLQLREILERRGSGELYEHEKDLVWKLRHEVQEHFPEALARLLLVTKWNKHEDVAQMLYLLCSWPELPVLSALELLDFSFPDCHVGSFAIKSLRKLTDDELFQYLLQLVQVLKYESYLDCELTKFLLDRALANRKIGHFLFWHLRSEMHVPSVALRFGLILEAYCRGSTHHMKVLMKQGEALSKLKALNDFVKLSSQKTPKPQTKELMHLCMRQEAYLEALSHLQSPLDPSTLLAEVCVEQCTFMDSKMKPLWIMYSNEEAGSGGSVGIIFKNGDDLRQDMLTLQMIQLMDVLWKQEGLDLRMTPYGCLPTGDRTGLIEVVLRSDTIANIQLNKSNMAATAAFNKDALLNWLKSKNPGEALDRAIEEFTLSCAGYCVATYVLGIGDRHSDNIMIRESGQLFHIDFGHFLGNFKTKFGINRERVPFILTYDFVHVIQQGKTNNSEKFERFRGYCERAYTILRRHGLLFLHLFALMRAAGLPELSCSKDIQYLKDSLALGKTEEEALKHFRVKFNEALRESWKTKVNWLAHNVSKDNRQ
# [7] = target: T2, Phosphatidylinositol 4,5-bisphosphate 3-kinase catalytic subunit delta isoform (Homo sapiens); settings: at 1 µM
# [8] = target: Phosphatidylinositol 4-kinase beta (Homo sapiens) (UniProt Q9UBF8); settings: at 0.1 µM
# [9] = target: Phosphatidylinositol 4-kinase beta (Homo sapiens) (UniProt Q9UBF8); settings: at 1 µM
# [10] = target: Sphingosine kinase 1 (Homo sapiens) (UniProt Q9NYA1); settings: at 0.1 µM
# [11] = target: Sphingosine kinase 1 (Homo sapiens) (UniProt Q9NYA1); settings: at 1 µM
# [12] = target: T3, Sphingosine kinase 2 (Homo sapiens) (UniProt Q9NRA0); settings: at 0.1 µM
# T3 sequence (whole entry): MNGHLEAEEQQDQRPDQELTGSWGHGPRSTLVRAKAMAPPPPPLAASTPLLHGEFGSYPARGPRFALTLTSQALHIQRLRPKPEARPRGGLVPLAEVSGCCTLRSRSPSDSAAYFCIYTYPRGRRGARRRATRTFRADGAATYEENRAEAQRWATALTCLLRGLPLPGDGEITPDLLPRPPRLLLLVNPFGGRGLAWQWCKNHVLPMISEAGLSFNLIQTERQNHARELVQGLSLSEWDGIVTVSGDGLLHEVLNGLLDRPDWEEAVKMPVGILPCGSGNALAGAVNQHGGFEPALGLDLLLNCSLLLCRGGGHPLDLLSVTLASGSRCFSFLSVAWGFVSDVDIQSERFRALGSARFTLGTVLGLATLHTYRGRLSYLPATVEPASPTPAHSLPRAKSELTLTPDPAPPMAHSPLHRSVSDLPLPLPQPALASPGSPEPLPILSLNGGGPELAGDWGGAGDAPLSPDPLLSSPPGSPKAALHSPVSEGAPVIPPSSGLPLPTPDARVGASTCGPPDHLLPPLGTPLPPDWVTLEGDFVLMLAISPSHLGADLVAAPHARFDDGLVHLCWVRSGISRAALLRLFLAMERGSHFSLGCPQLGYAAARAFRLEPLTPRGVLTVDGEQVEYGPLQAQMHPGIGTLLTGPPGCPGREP
# [13] = target: T3, Sphingosine kinase 2 (Homo sapiens); settings: at 1 µM
# [14] = target: Casein kinase II subunit alpha (Homo sapiens) (UniProt P68400); settings: at 0.1 µM
# [15] = target: Casein kinase II subunit alpha (Homo sapiens) (UniProt P68400); settings: at 1 µM
# [16] = target: T4, Inhibitor of nuclear factor kappa-B kinase subunit alpha (Homo sapiens) (UniProt O15111); settings: at 0.1 µM
# T4 sequence (whole entry): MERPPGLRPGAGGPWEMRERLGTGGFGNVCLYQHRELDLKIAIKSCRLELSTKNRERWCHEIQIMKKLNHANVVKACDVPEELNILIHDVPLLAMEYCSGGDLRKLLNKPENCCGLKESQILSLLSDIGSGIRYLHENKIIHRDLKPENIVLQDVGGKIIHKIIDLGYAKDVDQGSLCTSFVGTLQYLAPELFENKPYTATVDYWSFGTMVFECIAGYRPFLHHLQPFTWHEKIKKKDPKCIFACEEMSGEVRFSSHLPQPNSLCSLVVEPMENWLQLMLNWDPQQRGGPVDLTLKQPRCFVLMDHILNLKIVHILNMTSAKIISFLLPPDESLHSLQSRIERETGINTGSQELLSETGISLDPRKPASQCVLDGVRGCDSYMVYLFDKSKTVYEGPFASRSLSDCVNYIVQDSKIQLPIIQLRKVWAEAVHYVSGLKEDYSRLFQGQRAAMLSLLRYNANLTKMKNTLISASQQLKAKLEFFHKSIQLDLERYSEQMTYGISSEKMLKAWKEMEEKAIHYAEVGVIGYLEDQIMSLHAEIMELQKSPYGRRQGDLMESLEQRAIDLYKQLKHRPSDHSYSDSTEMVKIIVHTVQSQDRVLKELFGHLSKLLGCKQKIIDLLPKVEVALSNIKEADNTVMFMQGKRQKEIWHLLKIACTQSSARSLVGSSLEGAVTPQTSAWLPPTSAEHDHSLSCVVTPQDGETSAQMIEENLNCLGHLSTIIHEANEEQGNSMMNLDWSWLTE
# [17] = target: T4, Inhibitor of nuclear factor kappa-B kinase subunit alpha (Homo sapiens); settings: at 1 µM
# [18] = target: T5, Inhibitor of nuclear factor kappa-B kinase subunit beta (Homo sapiens) (UniProt O14920); settings: at 0.1 µM
# T5 sequence (whole entry): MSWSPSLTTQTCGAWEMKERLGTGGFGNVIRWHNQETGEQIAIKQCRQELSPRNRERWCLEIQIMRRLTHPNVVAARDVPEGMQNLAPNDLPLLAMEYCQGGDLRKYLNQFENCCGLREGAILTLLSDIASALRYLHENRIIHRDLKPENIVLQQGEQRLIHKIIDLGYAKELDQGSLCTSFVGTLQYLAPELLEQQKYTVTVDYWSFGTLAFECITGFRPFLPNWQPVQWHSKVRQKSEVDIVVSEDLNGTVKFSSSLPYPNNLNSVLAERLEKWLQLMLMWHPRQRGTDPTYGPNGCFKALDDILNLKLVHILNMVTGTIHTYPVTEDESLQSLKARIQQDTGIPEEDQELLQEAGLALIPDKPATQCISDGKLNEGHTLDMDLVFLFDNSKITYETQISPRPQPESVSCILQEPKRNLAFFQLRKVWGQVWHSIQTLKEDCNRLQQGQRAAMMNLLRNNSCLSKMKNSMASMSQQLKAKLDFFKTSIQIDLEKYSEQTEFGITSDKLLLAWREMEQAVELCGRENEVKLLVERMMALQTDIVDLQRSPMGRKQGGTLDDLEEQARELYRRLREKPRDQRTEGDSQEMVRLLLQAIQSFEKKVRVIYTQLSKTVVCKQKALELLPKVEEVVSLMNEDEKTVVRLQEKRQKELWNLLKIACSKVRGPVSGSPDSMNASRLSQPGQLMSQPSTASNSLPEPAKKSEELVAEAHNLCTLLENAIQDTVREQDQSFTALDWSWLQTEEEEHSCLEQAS
# [19] = target: T5, Inhibitor of nuclear factor kappa-B kinase subunit beta (Homo sapiens); settings: at 1 µM
# [20] = target: T6, Inhibitor of nuclear factor kappa-B kinase subunit epsilon (Homo sapiens) (UniProt Q14164); settings: at 0.1 µM;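 note: mean inhibition of IKKε reported, from the GSK PKIS dataset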
# T6 sequence (whole entry): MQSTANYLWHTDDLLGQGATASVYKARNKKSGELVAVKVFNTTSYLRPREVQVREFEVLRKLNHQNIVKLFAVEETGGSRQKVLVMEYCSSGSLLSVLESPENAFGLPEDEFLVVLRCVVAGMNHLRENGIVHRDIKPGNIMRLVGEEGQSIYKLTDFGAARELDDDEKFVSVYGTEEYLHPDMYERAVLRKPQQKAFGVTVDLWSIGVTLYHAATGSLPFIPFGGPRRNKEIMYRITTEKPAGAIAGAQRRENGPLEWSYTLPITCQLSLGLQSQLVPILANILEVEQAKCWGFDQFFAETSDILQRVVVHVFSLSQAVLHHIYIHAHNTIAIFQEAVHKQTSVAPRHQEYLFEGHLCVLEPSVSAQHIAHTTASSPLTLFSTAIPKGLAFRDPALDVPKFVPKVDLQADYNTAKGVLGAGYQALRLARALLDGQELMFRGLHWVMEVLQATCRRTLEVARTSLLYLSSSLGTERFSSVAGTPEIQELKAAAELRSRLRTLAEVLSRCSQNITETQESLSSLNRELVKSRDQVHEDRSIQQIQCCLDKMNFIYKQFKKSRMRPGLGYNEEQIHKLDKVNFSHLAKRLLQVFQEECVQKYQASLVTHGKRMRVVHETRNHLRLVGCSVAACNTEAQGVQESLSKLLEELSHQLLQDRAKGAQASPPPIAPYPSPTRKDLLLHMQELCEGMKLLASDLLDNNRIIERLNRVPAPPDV
# Chain of Phosphatidylinositol 4-kinase beta (Homo sapiens) (Q9UBF8 2-816 limits assumed): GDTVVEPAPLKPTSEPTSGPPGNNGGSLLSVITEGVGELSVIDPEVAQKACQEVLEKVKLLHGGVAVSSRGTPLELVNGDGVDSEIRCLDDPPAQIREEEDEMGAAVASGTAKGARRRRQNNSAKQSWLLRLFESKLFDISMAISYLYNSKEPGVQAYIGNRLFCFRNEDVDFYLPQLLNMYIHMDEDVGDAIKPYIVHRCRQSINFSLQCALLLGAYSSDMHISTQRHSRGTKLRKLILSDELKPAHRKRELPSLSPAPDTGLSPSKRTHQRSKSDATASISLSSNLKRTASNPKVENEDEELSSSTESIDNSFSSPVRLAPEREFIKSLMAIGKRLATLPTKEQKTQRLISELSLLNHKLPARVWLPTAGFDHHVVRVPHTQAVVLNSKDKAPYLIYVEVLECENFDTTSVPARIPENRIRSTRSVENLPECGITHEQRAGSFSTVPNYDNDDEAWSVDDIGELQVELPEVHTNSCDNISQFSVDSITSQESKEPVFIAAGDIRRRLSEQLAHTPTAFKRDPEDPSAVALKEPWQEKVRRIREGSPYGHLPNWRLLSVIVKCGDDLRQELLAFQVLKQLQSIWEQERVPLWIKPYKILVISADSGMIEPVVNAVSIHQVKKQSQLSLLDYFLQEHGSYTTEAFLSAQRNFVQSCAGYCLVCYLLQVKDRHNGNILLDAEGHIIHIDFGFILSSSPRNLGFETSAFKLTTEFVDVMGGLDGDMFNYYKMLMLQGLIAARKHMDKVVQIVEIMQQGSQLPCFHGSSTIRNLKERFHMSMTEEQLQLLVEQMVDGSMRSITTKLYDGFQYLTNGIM
# Chain of SRSF protein kinase 1 (Homo sapiens) (Q96SB4 whole entry, canonical isoform): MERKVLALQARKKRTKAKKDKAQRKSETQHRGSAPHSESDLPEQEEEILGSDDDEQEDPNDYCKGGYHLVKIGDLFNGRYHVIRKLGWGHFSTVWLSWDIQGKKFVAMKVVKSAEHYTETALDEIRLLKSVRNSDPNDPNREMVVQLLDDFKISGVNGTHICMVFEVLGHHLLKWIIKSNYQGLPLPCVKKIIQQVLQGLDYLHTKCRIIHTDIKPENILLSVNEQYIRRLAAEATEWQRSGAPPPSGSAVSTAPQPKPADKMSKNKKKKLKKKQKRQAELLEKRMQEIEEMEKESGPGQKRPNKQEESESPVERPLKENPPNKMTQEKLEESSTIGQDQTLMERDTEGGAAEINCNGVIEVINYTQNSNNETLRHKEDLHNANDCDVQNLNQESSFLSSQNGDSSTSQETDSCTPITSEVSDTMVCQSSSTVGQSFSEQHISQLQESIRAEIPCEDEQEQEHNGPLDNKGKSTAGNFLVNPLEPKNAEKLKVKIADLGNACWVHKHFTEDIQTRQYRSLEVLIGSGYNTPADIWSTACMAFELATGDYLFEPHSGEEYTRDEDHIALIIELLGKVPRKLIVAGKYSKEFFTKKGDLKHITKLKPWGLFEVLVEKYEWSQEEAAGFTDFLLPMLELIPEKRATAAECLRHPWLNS
# Chain of Phosphatidylinositol 4,5-bisphosphate 3-kinase catalytic subunit alpha isoform (Homo sapiens) (P42336 whole entry, canonical isoform): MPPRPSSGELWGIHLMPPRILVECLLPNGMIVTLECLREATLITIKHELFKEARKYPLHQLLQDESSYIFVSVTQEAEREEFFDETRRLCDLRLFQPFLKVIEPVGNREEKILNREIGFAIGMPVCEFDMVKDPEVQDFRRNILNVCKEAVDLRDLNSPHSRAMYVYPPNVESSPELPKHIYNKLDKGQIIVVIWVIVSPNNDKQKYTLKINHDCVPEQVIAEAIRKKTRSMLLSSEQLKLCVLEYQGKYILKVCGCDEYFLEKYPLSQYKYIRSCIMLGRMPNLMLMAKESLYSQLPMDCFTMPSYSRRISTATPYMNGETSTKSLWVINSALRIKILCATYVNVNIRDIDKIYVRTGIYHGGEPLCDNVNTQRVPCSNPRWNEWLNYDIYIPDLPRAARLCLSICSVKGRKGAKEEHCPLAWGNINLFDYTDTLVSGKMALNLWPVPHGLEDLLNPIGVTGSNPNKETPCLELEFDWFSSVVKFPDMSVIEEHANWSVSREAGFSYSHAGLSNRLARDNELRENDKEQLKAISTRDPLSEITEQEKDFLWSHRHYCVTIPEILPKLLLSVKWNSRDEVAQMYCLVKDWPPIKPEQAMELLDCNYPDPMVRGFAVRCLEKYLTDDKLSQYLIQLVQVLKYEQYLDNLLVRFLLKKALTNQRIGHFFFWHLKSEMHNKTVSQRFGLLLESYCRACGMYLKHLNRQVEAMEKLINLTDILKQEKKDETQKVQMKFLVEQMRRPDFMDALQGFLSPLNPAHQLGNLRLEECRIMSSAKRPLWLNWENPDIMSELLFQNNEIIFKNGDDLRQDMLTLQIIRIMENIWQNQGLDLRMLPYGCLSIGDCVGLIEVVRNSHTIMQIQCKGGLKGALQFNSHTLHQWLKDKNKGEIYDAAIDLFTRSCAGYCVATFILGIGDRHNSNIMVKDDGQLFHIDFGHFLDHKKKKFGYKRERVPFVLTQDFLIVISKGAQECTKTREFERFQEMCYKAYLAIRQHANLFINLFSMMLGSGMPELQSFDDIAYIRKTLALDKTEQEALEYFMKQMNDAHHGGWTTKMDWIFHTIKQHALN
# Chain of Sphingosine kinase 1 (Homo sapiens) (Q9NYA1 whole entry): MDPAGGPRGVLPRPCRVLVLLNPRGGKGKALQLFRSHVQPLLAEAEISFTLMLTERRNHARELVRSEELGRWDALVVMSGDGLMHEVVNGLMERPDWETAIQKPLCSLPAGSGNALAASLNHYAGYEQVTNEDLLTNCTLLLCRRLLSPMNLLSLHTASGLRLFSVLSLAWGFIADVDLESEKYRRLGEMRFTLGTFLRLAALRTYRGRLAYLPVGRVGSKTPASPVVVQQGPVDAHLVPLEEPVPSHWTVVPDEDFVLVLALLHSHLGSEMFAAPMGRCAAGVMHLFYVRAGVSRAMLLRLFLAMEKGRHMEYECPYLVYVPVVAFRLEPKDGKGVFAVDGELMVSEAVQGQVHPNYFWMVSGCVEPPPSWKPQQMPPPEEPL
# Chain of Casein kinase II subunit alpha (Homo sapiens) (P68400 whole entry, looked up): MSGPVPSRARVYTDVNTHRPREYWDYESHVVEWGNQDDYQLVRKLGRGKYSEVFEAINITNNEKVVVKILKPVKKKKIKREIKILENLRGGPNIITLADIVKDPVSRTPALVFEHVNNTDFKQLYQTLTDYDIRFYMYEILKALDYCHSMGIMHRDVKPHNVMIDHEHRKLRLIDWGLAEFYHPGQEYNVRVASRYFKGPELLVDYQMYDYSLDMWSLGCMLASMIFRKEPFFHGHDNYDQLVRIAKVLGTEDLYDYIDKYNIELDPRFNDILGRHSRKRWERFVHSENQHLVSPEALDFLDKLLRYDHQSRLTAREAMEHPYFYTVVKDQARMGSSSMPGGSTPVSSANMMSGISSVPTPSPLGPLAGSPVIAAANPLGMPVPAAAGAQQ
compound,measurement,setting,value
COc1cc(Nc2ncc(-c3ccccc3)o2)cc(OC)c1OC,inhibition,[1],-1.06%
same,inhibition,[2],2.19%
same,inhibition,[3],1%
same,inhibition,[4],0.99%
same,inhibition,[5],2.57%
same,inhibition,[6],2.6%
same,inhibition,[7],11.4%
same,inhibition,[8],11.5%
same,inhibition,[9],7.23%
same,inhibition,[10],1.38%
same,inhibition,[11],0.49%
same,inhibition,[12],1.41%
same,inhibition,[13],-0.15%
same,inhibition,[14],0.33%
same,inhibition,[15],4.02%
same,inhibition,[16],2.97%
same,inhibition,[17],4.62%
same,inhibition,[18],0.7%
same,inhibition,[19],4.06%
same,inhibition,[20],0.76%
Fc1ccc(-c2ncn(CCCN3CCOCC3)c2-c2ccncc2)cc1,inhibition,[1],0.4%
same,inhibition,[2],0.27%
same,inhibition,[3],-5.35%
same,inhibition,[4],-0.43%
same,inhibition,[5],0.51%
same,inhibition,[6],1.59%
same,inhibition,[7],2.95%
same,inhibition,[8],-1.68%
same,inhibition,[9],-0.65%
same,inhibition,[10],1.13%
same,inhibition,[11],-2.07%
same,inhibition,[12],-0.81%
same,inhibition,[13],-0.25%
same,inhibition,[14],-2.49%
same,inhibition,[15],-6%
same,inhibition,[17],-8.87%
same,inhibition,[18],7.22%
same,inhibition,[19],3.34%
same,inhibition,[20],4.58%
CN(c1ccc(NC(=O)Nc2c(Cl)cccc2Cl)cc1)c1ccnc(Nc2cccc(CS(C)(=O)=O)c2)n1,inhibition,[1],-0.86%
same,inhibition,[2],-0.25%
same,inhibition,[3],2.16%
same,inhibition,[4],0.53%
same,inhibition,[5],-1.22%
same,inhibition,[6],0.12%
same,inhibition,[7],-1.62%
same,inhibition,[8],3.66%
same,inhibition,[9],3.73%
same,inhibition,[10],-0.6%
same,inhibition,[11],-2.39%
same,inhibition,[12],0.77%
same,inhibition,[13],-0.82%
same,inhibition,[14],2.18%
same,inhibition,[15],6.66%
same,inhibition,[16],-7.42%
same,inhibition,[18],3.11%
same,inhibition,[19],2.65%
same,inhibition,[20],6.91%
Nc1nccc(-c2c(-c3ccc(F)cc3)ncn2C2CCC(O)CC2)n1 (stereo not drawn),inhibition,[1],-0.94%
same,inhibition,[2],1.95%
same,inhibition,[3],4.67%
same,inhibition,[4],16.6%
same,inhibition,[5],3.18%
same,inhibition,[6],3.72%
same,inhibition,[7],7.23%
same,inhibition,[8],-6.38%
same,inhibition,[9],-0.81%
same,inhibition,[10],0.34%
same,inhibition,[11],-4.02%
same,inhibition,[12],2.29%
same,inhibition,[13],0.26%
same,inhibition,[14],-0.03%
same,inhibition,[15],1.03%
same,inhibition,[16],2.77%
same,inhibition,[17],5.56%
same,inhibition,[18],0.1%
same,inhibition,[19],-1.66%
same,inhibition,[20],-3.9%
